Data published in PubChem BioAssay (EPA / NIEHS).
Active and inactive are the calls of the source. The calls were made as follows: active = hit-call score of the fitted dose curve at least 0.9, where 1 is the maximum; inactive = score below 0.9.

Legend:
[1] = ATG_CRE_CIS: Attagene CIS-FACTORIAL HepG2 Assay for human cAMP Responsive Element (CRE) binding protein 3 (AID 2282926); details: HepG2 CRE cis-reporter, Attagene multiplexed mRNA; actives raise or lower the signal
Procedure, shortened: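 Endogenous CRE-binding activity in HepG2 is reported through a cis-regulated transfected reporter. Following a day of exposure, mRNA levels are determined by reverse transcription PCR and fluorescent fragment analysis; fits run in both directions versus DMSO.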

[2] = target: CCAAT/enhancer-binding protein beta (Homo sapiens) (UniProt P17676); test: ATG_C_EBP_CIS: Attagene CIS-FACTORIAL HepG2 Assay for human CCAAT/Enhancer Binding Protein (C/EBP) beta (AID 2282927); details: HepG2 Attagene cis-factorial transcription factor reporter; actives raise or lower the signal
Procedure, shortened: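 Changes in reporter mRNA, rather than exogenous chimeric receptor activity, reflect native C/EBP signalling in transfected HepG2 cells dosed for 24 h; transcripts are detected by RT-PCR and capillary electrophoresis.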

[3] = ATG_CMV_CIS: Attagene CIS-FACTORIAL HepG2 Assay for human CMV (Internal Marker) (AID 2282928); details: HepG2 CMV promoter reporter, transcription factor profiling; actives raise or lower the signal;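 also: endpoint acts as a background internal control marker rather than a target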
Procedure, shortened: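 Cell system: HepG2, transiently transfected multiple reporter units under cis promoters. Exposure: 24 h. Detection: RT-PCR, FAM labeling, HpaI digestion, capillary electrophoresis. Analysis: bidirectional, DMSO baseline.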

[4] = ATG_DR4_LXR_CIS: Attagene CIS-FACTORIAL HepG2 Assay for human Liver X Receptor (LXR), DR4 submotif (AID 2282929); details: HepG2 Attagene DR4 cis-reporter, mRNA transcription; actives raise or lower the signal
Procedure, shortened: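 After transient transfection with multiplexed cis-promoter reporter units, HepG2 cells received test chemicals for 24 h. Reporter mRNA induction, detected by fluorescence after RT-PCR and capillary electrophoresis, was scored relative to DMSO.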

[5] = target: Aryl hydrocarbon receptor (Homo sapiens) (UniProt P35869); test: ATG_Ahr_CIS: Attagene CIS-FACTORIAL HepG2 Assay for human Aryl Hydrocarbon Receptor (Ahr) (AID 2282930); details: HepG2 AhR cis-factorial reporter transcription; actives raise or lower the signal
Procedure, shortened: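 HepG2, transient MRTU (cis) transfection, 24 h exposure. RNA → cDNA → PCR → 6-FAM primer extension → HpaI 2 h 37 C → CE. Fit: bidirectional, DMSO baseline.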

[6] = ATG_AP_1_CIS: Attagene CIS-FACTORIAL HepG2 Assay for human Activator Protein 1 (AP-1) (AID 2282931); details: HepG2 Attagene cis-factorial AP-1 reporter mRNA; actives raise or lower the signal
Procedure, shortened: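 After 24 h incubation with test chemical, RNA from transfected HepG2 cells was reverse-transcribed, amplified, fluorescently labelled and digested before capillary electrophoresis. Reporters were driven by cis-regulatory promoters; activity fitted bidirectionally versus DMSO.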

[7] = ATG_BRE_CIS: Attagene CIS-FACTORIAL HepG2 Assay for human Bone Morphogenetic Protein (BMP) Response Element (BRE) (AID 2282933); details: HepG2 BMP response element reporter, Attagene transcription factor profiling; actives raise or lower the signal
Procedure, shortened: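 Endogenous transcription factor activity read in transiently transfected HepG2 cells after 24 h chemical exposure. Bidirectional curve fitting against DMSO; readout is reporter transcript level by RT-PCR with capillary electrophoresis of labelled products.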

[8] = target: Retinoic acid receptor alpha (Homo sapiens) (UniProt P10276); test: ATG_DR5_RAR_CIS: Attagene CIS-FACTORIAL HepG2 Assay for human Retinoic Acid Receptor Alpha (RARE), DR5 submotif (AID 2282934); details: HepG2 Attagene cis-factorial RARE DR5 reporter, mRNA; actives raise or lower the signal
Procedure, shortened: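 HepG2, transient cis-reporter transfection, 24 h exposure. mRNA readout: RT-PCR, FAM label, HpaI cut, capillary electrophoresis. DMSO baseline, gain/loss fitting.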

[9] = target: Transcription factor E2F1 (Homo sapiens) (UniProt Q01094); test: ATG_E2F_CIS: Attagene CIS-FACTORIAL HepG2 Assay for human E2F Transcription Factor 1 (AID 2282935); details: HepG2 Attagene cis-reporter, E2F reporter RNA transcripts; actives raise or lower the signal
Procedure, shortened: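 Total RNA from 24 h-treated, reporter-transfected HepG2 cells undergoes DNase I treatment, oligo(dT) reverse transcription, PCR and 6-FAM primer extension before capillary electrophoresis.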

[10] = ATG_E_Box_CIS: Attagene CIS-FACTORIAL HepG2 Assay for human Enhancer Box (E-box) (AID 2282936); details: HepG2 E-box cis-reporter transcription, actives raise or lower the signal
Procedure, shortened: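 DMSO served as negative control and baseline for bidirectional fitting. Human hepatoma HepG2 cells, transiently transfected with cis-reporter constructs, were dosed 24 h; reporter mRNA read by RT-PCR and capillary electrophoresis.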

[11] = ATG_M_61_CIS: Attagene CIS-FACTORIAL HepG2 Assay for M61 Transcription Factor (Internal Marker) (AID 2282937); details: HepG2 Attagene CIS-FACTORIAL M61 internal marker reporter; actives raise or lower the signal
Procedure, shortened: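 Using transiently transfected HepG2 liver cells, reporter transcript levels were assessed 24 h post-dosing by RT-PCR and capillary electrophoresis. Changes in either direction were fitted relative to DMSO controls.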

[12] = ATG_EGR_CIS: Attagene CIS-FACTORIAL HepG2 Assay for human Early Growth Response 1 (EGR1) (AID 2282938); details: HepG2 Attagene CIS-FACTORIAL EGR reporter mRNA; actives raise or lower the signal
Procedure, shortened: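 Fluorescent capillary-electrophoresis signal of reporter cDNA fragments serves as read-out. HepG2 cells bear transiently transfected cis-promoter reporter units and are exposed 24 h; gain- or loss-of-signal is fitted against DMSO.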

[13] = ATG_M_19_CIS: Attagene CIS-FACTORIAL HepG2 Assay for M19 Transcription Factor (Internal Marker) (AID 2282939); details: HepG2 Attagene CIS-FACTORIAL M19 internal marker reporter; actives raise or lower the signal
Procedure, shortened: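 Internal marker readout, fitted in both directions against DMSO, from HepG2 cells carrying transfected cis-element reporter constructs; RT-PCR and capillary electrophoresis of reporter mRNA after 24 h exposure.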

[14] = ATG_ERE_CIS: Attagene CIS-FACTORIAL HepG2 Assay for Estrogen Response Element (ERE) (AID 2282940); details: HepG2 ERE cis-reporter, Attagene RNA transcript; actives raise or lower the signal
Procedure, shortened: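 After 24 h compound treatment, RNA from transfected HepG2 cells was reverse-transcribed, reporter cDNA PCR-amplified, FAM-labelled, HpaI-cut and resolved by capillary electrophoresis. ERE-driven cis reporter transcripts reflect endogenous factors; gain or loss scored against DMSO.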

[15] = ATG_Ets_CIS: Attagene CIS-FACTORIAL HepG2 Assay for human Erythroblast Transformation Specific (ETS) (AID 2282941); details: HepG2 ETS cis-reporter transcription, actives raise or lower the signal
Procedure, shortened: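 After transient cis-reporter transfection, HepG2 cells receive test chemical for 24 h. Reporter mRNA levels, measured by RT-PCR and capillary electrophoresis fluorescence, are analysed bidirectionally relative to the DMSO baseline.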

[16] = target: Hepatocyte nuclear factor 3-beta (Homo sapiens) (UniProt Q9Y261); test: ATG_FoxA2_CIS: Attagene CIS-FACTORIAL HepG2 Assay for human Forkhead box A2 (FOXA2) (AID 2282942); details: HepG2 cis-reporter transcription factor activity, 24 h; actives raise or lower the signal
Procedure, shortened: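 Fluorescence signal of reporter cDNA fragments, separated by capillary electrophoresis, reflects endogenous transcription factor activity in transfected HepG2 after 24 h. Both increases and decreases fitted against DMSO.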

[17] = ATG_FoxO_CIS: Attagene CIS-FACTORIAL HepG2 Assay for human Forkhead box O (FoxO) (AID 2282943); details: HepG2 Attagene cis-reporter, FoxO element, mRNA; actives raise or lower the signal
Procedure, shortened: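 Human hepatoma HepG2 cells carry transiently introduced reporter transcription units controlled by cis promoter elements. Chemical treatment lasted 24 h, and mRNA signal was compared with DMSO.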

[18] = ATG_GATA_CIS: Attagene CIS-FACTORIAL HepG2 Assay for human GATA Binding Protein (AID 2282944); details: HepG2 GATA cis-element reporter, Attagene multiplex mRNA; actives raise or lower the signal
Procedure, shortened: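 Reporter transcripts from a GATA cis-regulated unit, among multiplexed reporters in transfected HepG2 cells, were measured by RT-PCR with capillary electrophoresis after 24 h dosing. Induction or loss scored relative to DMSO.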

[19] = ATG_GLI_CIS: Attagene CIS-FACTORIAL HepG2 Assay for human Zinc Finger Protein GLI1 (AID 2282945); details: HepG2, Attagene cis-factorial reporter mRNA, GLI element; actives raise or lower the signal
Procedure, shortened: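 Bidirectional curve fits relative to DMSO, using reporter mRNA levels from RT-PCR plus capillary electrophoresis. Cells were HepG2 transiently carrying cis-regulated reporter constructs, harvested 24 h after dosing.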

[20] = ATG_AP_2_CIS: Attagene CIS-FACTORIAL HepG2 Assay for human Activator Protein 2 (AP-2) (AID 2282932); details: HepG2 AP-2 cis-reporter, Attagene transcription factor profiling; actives raise or lower the signal
Procedure, shortened: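 Step one: transient transfection of HepG2 with reporter transcription units. Step two: 24 h chemical exposure. Step three: RNA extraction, RT-PCR, labelled fragment analysis by capillary electrophoresis; DMSO serves as baseline.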

Measured: AC50

Aryl hydrocarbon receptor (Homo sapiens), sequence (P35869 whole entry, looked up): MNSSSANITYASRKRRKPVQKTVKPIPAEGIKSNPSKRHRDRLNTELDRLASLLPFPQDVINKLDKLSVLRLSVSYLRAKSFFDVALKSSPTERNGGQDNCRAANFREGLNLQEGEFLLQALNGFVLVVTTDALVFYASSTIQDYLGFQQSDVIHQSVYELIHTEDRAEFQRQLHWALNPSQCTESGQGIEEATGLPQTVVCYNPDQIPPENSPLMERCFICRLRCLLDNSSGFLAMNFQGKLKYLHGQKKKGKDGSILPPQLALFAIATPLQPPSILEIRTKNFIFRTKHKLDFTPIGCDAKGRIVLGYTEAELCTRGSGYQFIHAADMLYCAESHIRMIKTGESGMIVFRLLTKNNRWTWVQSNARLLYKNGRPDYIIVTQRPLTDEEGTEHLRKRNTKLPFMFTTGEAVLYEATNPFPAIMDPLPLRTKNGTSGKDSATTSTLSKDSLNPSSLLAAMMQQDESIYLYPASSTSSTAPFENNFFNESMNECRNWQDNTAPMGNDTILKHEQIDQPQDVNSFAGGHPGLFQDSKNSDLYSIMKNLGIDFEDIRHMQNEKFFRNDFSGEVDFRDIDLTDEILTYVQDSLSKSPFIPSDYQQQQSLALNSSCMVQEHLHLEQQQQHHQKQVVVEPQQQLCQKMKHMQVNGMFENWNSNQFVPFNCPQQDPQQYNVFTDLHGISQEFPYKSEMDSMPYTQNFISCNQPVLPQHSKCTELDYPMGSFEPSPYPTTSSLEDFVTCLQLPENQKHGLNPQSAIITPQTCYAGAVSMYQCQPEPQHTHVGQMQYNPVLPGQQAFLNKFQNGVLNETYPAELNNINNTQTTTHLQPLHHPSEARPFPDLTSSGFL
Retinoic acid receptor alpha (Homo sapiens), sequence (P10276 whole entry, looked up): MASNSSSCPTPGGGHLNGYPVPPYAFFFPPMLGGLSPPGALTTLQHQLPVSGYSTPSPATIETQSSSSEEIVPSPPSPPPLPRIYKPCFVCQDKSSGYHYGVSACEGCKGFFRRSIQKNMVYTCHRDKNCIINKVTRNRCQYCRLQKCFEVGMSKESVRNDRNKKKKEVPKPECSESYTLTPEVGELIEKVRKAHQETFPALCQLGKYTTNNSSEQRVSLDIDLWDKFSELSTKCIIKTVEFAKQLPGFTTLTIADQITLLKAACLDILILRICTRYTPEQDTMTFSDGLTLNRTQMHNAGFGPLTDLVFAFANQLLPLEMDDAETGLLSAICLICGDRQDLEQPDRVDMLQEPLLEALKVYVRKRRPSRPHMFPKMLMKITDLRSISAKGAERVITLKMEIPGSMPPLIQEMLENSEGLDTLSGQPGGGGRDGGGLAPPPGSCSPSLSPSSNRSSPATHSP
CCAAT/enhancer-binding protein beta (Homo sapiens), sequence (P17676 whole entry, looked up): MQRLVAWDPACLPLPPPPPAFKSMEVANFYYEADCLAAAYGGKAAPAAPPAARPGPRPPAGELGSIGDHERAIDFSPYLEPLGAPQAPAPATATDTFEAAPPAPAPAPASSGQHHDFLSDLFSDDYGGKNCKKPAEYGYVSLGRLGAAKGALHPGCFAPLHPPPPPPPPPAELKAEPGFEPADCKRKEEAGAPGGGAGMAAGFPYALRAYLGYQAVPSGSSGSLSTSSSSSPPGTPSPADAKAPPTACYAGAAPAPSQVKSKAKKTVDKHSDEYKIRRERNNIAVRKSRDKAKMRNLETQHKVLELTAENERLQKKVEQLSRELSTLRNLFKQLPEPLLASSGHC
Hepatocyte nuclear factor 3-beta (Homo sapiens), sequence (Q9Y261 whole entry, looked up, the tested form may be a part): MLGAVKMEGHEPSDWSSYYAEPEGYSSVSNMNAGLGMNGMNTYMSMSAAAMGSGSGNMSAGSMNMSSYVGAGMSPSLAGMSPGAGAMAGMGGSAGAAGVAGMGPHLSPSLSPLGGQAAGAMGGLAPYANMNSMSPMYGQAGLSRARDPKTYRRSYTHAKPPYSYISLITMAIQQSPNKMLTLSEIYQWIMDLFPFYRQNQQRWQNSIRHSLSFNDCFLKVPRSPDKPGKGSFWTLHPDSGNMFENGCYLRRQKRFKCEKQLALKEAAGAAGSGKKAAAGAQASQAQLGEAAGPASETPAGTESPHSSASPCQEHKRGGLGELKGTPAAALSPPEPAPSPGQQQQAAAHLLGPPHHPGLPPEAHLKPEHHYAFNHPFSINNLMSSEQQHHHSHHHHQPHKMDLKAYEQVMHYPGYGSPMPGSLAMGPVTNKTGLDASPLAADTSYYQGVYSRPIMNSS
Transcription factor E2F1 (Homo sapiens), sequence (Q01094 whole entry, looked up): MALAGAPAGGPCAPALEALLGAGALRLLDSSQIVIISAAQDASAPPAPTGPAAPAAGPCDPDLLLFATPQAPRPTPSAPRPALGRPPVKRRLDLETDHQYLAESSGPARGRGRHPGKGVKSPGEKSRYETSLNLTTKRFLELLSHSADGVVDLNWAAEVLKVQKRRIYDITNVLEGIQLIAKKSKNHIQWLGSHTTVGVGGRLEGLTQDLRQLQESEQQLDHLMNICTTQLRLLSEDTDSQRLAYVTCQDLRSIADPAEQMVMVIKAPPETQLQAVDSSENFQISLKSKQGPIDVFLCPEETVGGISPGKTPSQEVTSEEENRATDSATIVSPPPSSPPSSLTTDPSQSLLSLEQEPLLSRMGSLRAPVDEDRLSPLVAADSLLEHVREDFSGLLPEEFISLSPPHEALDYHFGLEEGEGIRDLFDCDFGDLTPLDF

O=[N+]([O-])c1cccc(Cl)c1
not listed: [19] | [20]
inactive: all other assays above

CCCCCCCC/C=C\CCCCCCCC(=O)OCC
not listed: [14] | [17] | [20]
inactive: all other assays above

Cc1cc(CCC(=O)OCCOCCOCCOC(=O)CCc2cc(C)c(O)c(C(C)(C)C)c2)cc(C(C)(C)C)c1O
not listed: [14] | [20]
inactive: all other assays above

C[C@H](CCC(=O)NCC(=O)O)[C@H]1CC[C@H]2[C@@H]3[C@H](O)C[C@@H]4C[C@H](O)CC[C@]4(C)[C@H]3C[C@H](O)[C@]12C
not listed: [14] | [20]
inactive: all other assays above

CCCOC(=O)c1c(Cl)c(Cl)c(Cl)c(Cl)c1C(=O)OCCC
active: [1] 171 µM | [3] 73.6 µM | [4] 27 µM | [6] 178 µM | [9] 59.9 µM | [19] 74.8 µM
not listed: [14] | [16] | [20]
inactive: all other assays above

O=CN1CCOCC1
not listed: [6] | [16] | [18]
inactive: all other assays above

CC(C)Nc1nc(N)nc(Cl)n1
not listed: [6] | [14]
inactive: all other assays above

Cc1ccc(N)c(S(=O)(=O)O)c1
not listed: [14] | [20]
inactive: all other assays above

CCOC(=O)COC(=O)c1cc(Oc2ccc(C(F)(F)F)cc2Cl)ccc1[N+](=O)[O-]
active: [4] 35.5 µM
not listed: [5] | [14] | [16] | [19]
inactive: all other assays above

O=Cc1ccccc1S(=O)(=O)O
not listed: [6] | [14] | [17]
inactive: all other assays above

COC(=O)c1ccc([N+](=O)[O-])cc1
not listed: [5] | [14]
inactive: all other assays above

CCOc1ccccc1O
not listed: [5] | [14] | [17]
inactive: all other assays above

CCCCCCCCCCCCN1CCCCCC1=O
active: [4] 18.6 µM | [7] 16.4 µM | [10] 16.3 µM
not listed: [6] | [14] | [16] | [17] | [19]
inactive: all other assays above

CCC(C)c1cc([N+](=O)[O-])cc([N+](=O)[O-])c1OC(=O)OC(C)C (stereo not given)
inactive: [1] | [3] | [4] | [8] | [9] | [11] | [13]
active: [2] 49.1 µM | [6] 25.8 µM | [7] 100 µM | [10] 100 µM | [12] 26.5 µM | [15] 26.1 µM | [16] 62.6 µM | [17] 164 µM | [18] 24.1 µM
